A short description of assay [1]: ATG_GRE_CIS: Attagene CIS-FACTORIAL HepG2 Assay for human Glucocorticoid Response Elements (GRE) (AID 2282947). Particulars: HepG2 GRE cis-reporter, Attagene multiplex mRNA; AC50: actives raise or lower the signal unless noted; outcome: actives raise or lower the signal unless noted. In a few lines:
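Assay uses human hepatoma HepG2 cells transfected with cis-promoter reporter units, exposed 24 h. mRNA from reporters detected by RT-PCR plus capillary electrophoresis; DMSO serves as negative control and baseline.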

Assay [2] is described as follows: ATG_ISRE_CIS: Attagene CIS-FACTORIAL HepG2 Assay for human Interferon Regulatory Factor 1 (IRF1) binding to an Interferon-Stimulated Response Element (ISRE) (AID 2282948). Particulars: HepG2 ISRE cis-reporter (Attagene), mRNA transcription readout; actives raise or lower the signal. In a few lines: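 Quantitation relies on labelled RT-PCR fragments separated by capillary electrophoresis. Human HepG2 cells bearing cis-promoter reporter constructs were treated 24 h; DMSO served as baseline for bidirectional fitting.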

A short description of assay [3]: ATG_M_32_CIS: Attagene CIS-FACTORIAL HepG2 Assay for M32 Transcription Factor (Internal Marker) (AID 2282949).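 Further: background control marker of the multiplexed CIS panel rather than a real target.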 As to conditions: HepG2 Attagene cis-factorial M32 reporter, mRNA; actives raise or lower the signal. The method in brief: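 Internal background marker read-out: RT-PCR/capillary electrophoresis fluorescence of reporter transcripts from transiently transfected HepG2 cells after 24 h chemical exposure. Activity fitted bidirectionally relative to DMSO negative control.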

A short description of assay [4]: ATG_M_06_CIS: Attagene CIS-FACTORIAL HepG2 Assay for M06 Transcription Factor (Internal Marker) (AID 2282950). As to conditions: HepG2 Attagene CIS-FACTORIAL M06 internal marker reporter; actives raise or lower the signal. The method in brief: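 Measured 24 h post-dosing in transiently transfected HepG2 cells, this internal-marker endpoint reports reporter mRNA via RT-PCR with fluorescent primer extension and capillary electrophoresis. DMSO served as negative control and baseline for bidirectional fitting.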

Assay [5] has as its target Hepatocyte nuclear factor 6 (Homo sapiens) (UniProt Q9UBC0). Put plainly: ATG_HNF6_CIS: Attagene CIS-FACTORIAL HepG2 Assay for human Hepatocyte Nuclear Factor 6 (HNF6) (AID 2282952). As to conditions: HepG2 Attagene cis-factorial HNF6 reporter transcription; actives raise or lower the signal. In a few lines:
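Transiently transfected HepG2 cells expressing cis-regulated reporter transcription units were exposed to chemical for 24 h in a 24-well format. Reporter transcript abundance was determined by fluorescence capillary electrophoresis.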

The target in assay [6] is Heat shock factor protein 1 (Homo sapiens) (UniProt Q00613). Put plainly: ATG_HSE_CIS: Attagene CIS-FACTORIAL HepG2 Assay for human Heat Shock Transcription Factor 1 (HSE) (AID 2282953). Particulars: HepG2 HSE cis-reporter, Attagene RNA transcription; actives raise or lower the signal. The method in brief:
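Reporter mRNA induction in HepG2 is measured 24 h after dosing, using transiently transfected multiplexed cis-regulated reporter units. Signal comes from capillary electrophoresis of labelled RT-PCR products, with DMSO as negative control.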

Assay [7] can be described thus: ATG_MRE_CIS: Attagene CIS-FACTORIAL HepG2 Assay for human Metal Responsive Element (MRE) (AID 2282954). As to conditions: HepG2 MRE cis-reporter transcription, Attagene multiplex; actives raise or lower the signal. In a few lines:
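After a 24 h chemical exposure, transiently transfected HepG2 cells yield RNA whose reporter sequences are amplified, FAM-labelled and sized by capillary electrophoresis. Curves are fitted bidirectionally relative to DMSO.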

A short description of assay [8]: ATG_PBREM_CIS: Attagene CIS-FACTORIAL HepG2 Assay for human Phenobarbital-responsive Enhancer Module (PBREM) (AID 2282955). As to conditions: HepG2 PBREM cis-reporter, Attagene multiplexed transcription; actives raise or lower the signal. The method in brief:
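Measures endogenous factor action on a phenobarbital-responsive enhancer module. HepG2 transiently carrying cis reporters, 24 h treatment, mRNA read-out by RT-PCR plus capillary electrophoresis.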

Assay [9] concerns the target Paired box protein Pax-6 (Homo sapiens) (UniProt P26367). Description: ATG_Pax6_CIS: Attagene CIS-FACTORIAL HepG2 Assay for human Paired Box 6 (PAX6) (AID 2282956). As to conditions: HepG2 CIS-FACTORIAL PAX6 reporter transcription, RNA readout; actives raise or lower the signal. The method in brief: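 After twenty-four hours of chemical exposure, transfected HepG2 cells are harvested for RNA. Cis-promoter reporter transcripts are amplified, fluorescently labelled and sized by capillary electrophoresis, with gain and loss of signal scored against DMSO.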

Assay [10] addresses Hypoxia-inducible factor 1-alpha (Homo sapiens) (UniProt Q16665). Description: ATG_HIF1a_CIS: Attagene CIS-FACTORIAL HepG2 Assay for human Hypoxia Inducible Factor 1 (HIF1A) (AID 2282951). As to conditions: HepG2 Attagene cis-factorial HIF1a reporter transcription; actives raise or lower the signal. The method in brief:
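After 24 h chemical exposure of reporter-transfected HepG2 cells, reporter cDNA was PCR-amplified, labelled by 6-FAM primer extension (2 min 95 C, 20 s 68 C, 10 min 72 C), HpaI-cut (2 h, 37 C) and analysed by CE.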

“And” between values parts separate entries of the source, which are not always exact repeats. Equal values may be shown once. Some structures have more than one record in an assay (separate samples or runs), and their calls can disagree. The source made the active and inactive calls. How the source made its calls: active means hit-call score of the fitted dose curve at least 0.9, where 1 is the maximum; inactive means score below 0.9.

Hypoxia-inducible factor 1-alpha (Homo sapiens), sequence (Q16665 whole entry, looked up): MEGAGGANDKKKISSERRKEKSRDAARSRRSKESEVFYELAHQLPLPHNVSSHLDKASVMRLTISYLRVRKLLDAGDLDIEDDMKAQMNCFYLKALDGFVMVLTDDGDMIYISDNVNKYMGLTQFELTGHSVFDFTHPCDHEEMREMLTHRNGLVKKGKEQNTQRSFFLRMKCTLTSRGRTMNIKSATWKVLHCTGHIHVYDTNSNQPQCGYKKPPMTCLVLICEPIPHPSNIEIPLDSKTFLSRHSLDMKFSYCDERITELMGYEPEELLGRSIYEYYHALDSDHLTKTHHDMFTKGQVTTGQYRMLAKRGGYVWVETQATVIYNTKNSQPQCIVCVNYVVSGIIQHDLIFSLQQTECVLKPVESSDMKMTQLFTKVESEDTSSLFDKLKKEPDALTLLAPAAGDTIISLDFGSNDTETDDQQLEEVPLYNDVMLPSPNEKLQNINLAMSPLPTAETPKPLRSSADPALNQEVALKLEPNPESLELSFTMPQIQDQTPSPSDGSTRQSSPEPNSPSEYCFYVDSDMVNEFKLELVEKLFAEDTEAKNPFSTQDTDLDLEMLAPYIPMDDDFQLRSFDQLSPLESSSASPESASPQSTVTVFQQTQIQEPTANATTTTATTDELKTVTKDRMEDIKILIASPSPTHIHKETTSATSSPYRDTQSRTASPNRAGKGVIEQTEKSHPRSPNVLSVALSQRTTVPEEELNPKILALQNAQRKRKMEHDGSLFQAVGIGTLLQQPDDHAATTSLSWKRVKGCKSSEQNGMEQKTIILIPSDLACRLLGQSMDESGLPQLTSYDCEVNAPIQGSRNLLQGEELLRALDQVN
Heat shock factor protein 1 (Homo sapiens), sequence (Q00613 whole entry, looked up): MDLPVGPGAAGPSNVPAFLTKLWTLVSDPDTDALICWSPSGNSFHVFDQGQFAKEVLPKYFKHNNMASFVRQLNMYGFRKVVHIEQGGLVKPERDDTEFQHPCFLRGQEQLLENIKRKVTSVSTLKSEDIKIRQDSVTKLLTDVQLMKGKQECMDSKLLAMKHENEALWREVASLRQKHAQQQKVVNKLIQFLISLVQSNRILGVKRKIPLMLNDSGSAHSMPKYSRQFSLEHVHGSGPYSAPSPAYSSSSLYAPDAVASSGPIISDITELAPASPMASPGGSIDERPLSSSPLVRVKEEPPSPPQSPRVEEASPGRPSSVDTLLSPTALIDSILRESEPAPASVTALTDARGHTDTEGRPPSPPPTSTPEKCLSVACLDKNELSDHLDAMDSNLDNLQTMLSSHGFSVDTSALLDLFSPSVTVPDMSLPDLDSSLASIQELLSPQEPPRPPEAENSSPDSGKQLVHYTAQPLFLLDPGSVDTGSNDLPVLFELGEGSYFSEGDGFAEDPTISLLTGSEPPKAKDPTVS
Paired box protein Pax-6 (Homo sapiens), sequence (P26367 whole entry, looked up): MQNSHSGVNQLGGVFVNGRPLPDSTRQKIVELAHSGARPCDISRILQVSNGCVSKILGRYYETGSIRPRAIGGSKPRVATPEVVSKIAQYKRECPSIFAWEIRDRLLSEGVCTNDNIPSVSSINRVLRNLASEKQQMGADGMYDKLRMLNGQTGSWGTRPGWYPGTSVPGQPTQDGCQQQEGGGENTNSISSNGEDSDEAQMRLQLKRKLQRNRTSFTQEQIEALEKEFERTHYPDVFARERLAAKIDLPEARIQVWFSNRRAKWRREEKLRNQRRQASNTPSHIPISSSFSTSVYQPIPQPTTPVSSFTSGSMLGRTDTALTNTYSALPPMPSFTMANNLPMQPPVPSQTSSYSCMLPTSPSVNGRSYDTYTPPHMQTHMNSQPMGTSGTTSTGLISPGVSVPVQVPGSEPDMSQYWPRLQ
Hepatocyte nuclear factor 6 (Homo sapiens), sequence (Q9UBC0 whole entry, looked up): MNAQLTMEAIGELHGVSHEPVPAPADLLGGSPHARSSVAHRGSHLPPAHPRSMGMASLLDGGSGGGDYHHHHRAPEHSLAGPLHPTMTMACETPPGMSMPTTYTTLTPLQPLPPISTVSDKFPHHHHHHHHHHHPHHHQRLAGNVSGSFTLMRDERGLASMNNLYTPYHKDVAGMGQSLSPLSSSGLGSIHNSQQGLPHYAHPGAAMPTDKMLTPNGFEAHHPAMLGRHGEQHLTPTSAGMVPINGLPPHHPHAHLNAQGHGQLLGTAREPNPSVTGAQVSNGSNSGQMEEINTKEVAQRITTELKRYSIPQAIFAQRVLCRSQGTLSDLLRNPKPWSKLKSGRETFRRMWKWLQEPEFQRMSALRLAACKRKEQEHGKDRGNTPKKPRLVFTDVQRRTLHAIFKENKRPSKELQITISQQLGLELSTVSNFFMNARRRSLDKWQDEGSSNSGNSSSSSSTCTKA

Take `O=S(=O)(O)C(F)(F)C(F)(F)C(F)(F)C(F)(F)C(F)(F)C(F)(F)C(F)(F)C(F)(F)C(F)(F)C(F)(F)F`: the call in assay [1], in assay [2], in [3], in assay [4], in [5] and in assay [6] was inactive. Also, the molecule was called inactive in assay [7], in assay [8] and in assay [9].
Take `C=CC(C)(CCC=C(C)C)OC(C)=O` (configuration not stated): the molecule was classed as inactive in assay [2], in assay [3], in [4], in assay [10], in [5] and in assay [6]. For the same molecule, the molecule was classed as inactive in [7], in [8] and in assay [9].
In general, AC50 refers to the midpoint of the concentration-response curve, whichever way the signal moves. Regarding `C=CC(=O)OCC(CO)(COCC(COC(=O)C=C)(COC(=O)C=C)COC(=O)C=C)COC(=O)C=C`, the molecule was called inactive in assay [1], in assay [3], in assay [4], in assay [5], in [6] and in assay [8]. Besides, the half-maximal activity concentration (AC50) in assay [2] was 1.29 µM (active); in [7] it was 2.9 µM (active); in assay [9], 2.71 µM (active).
For the molecule `CCOC=O`, the outcome in assay [1], in assay [2], in [3], in [4], in assay [5] and in assay [6] was inactive. The molecule was called inactive in assay [7], in assay [8] and in [9].
For `C=CC(F)(F)C(F)(F)C(F)(F)C(F)(F)F`, the molecule was called inactive in assay [1], in assay [2], in assay [3], in assay [4], in assay [5] and in [6]. For the same molecule, the molecule was called inactive in assay [7], in assay [8] and in assay [9].
`CCOC(OCC)C(=O)c1ccccc1`: the outcome in assay [1], in assay [2], in assay [3], in assay [4], in [5] and in assay [6] was inactive. Also, the call in assay [7], in [8] and in assay [9] was inactive.
On to `O=C(CCCN1CCC(O)(c2ccc(Cl)cc2)CC1)c1ccc(F)cc1`, for which the concentration at half-maximal activity (AC50) in assay [1] was 52 µM (active); in assay [3] it was 62.4 µM (active); in assay [7], 33.4 µM (active); in [9], 51.2 µM (active). For the same molecule, the molecule was classed as inactive in [2] and in assay [4].
Consider `COC(O)c1ccccc1` (configuration not stated), for which the outcome in assay [1], in [2], in [3], in assay [4], in [5] and in [6] was inactive. For the same molecule, the call in assay [7], in assay [8] and in [9] was inactive.
Regarding `COC(=O)CC(C(C)=O)C(=O)OC` (configuration not stated), the molecule was classed as inactive in assay [1], in [2], in assay [3], in [4], in assay [5] and in [6]. For the same molecule, the molecule was classed as inactive in [7], in [8] and in assay [9].
In the case of `FC(F)(F)N1C(F)(F)C(F)(F)OC(F)(F)C1(F)F`, the molecule was called inactive in assay [1], in assay [2], in assay [3], in assay [4], in assay [5] and in assay [6]. For the same molecule, the molecule was classed as inactive in [7] and in assay [9].
Turning to `CC1COCc2cc3c(cc21)C(C)(C)C(C)C3(C)C` (configuration not stated), the molecule was called inactive in assay [1], in assay [2], in [4] and in assay [5]. The AC50 in assay [3] is 163 µM (active); in assay [6], 147 µM (active); in assay [7], 144 µM (active); in assay [9], 160 µM (active).
`O=P(O)(O)CCC(F)(F)C(F)(F)C(F)(F)C(F)(F)C(F)(F)C(F)(F)F`: the call in assay [1], in assay [2], in assay [3], in assay [4], in [5] and in [6] was inactive. The call in assay [7], in assay [8] and in assay [9] was inactive.
As to `c1ccc2c(c1)CCC2`, the outcome in [1], in assay [2], in assay [3], in [4], in [5] and in assay [6] was inactive. Moreover, the result in assay [7], in [8] and in assay [9] was inactive.
Take `c1cc[nH]c1`: the call in assay [1], in assay [2], in assay [3], in assay [4], in assay [5] and in assay [6] was inactive. Also, the outcome in assay [8] and in assay [9] was inactive.
With `CC(C)(C)c1ccc(O)c(O)c1`, the call in assay [2], in assay [3], in [4], in assay [10], in [5] and in [8] was inactive. Also, the AC50 in assay [10] was 26.1 µM (active) and 25.9 µM (active) and 25.5 µM (active); in [6], 133 µM (active) [middle of 5 runs].
In the case of `CCCCCCCCC1CCC(=O)O1` (configuration not stated), the result in assay [1], in [2], in [3], in assay [4], in assay [5] and in [6] was inactive. Besides, the outcome in [7], in assay [8] and in assay [9] was inactive.

The record behind these values is PubChem BioAssay (EPA / NIEHS).
